Assay results taken from ChEMBL document CHEMBL1157539, “Thousands of chemical starting points for antimalarial lead identification” (Nature, 2010).

Key:
Format in all cases: functional
[1] = tested on: Plasmodium falciparum; experiment: GSK_TCMDC: Inhibition of Plasmodium falciparum 3D7 in whole red blood cells, using parasite LDH activity as an index of growth. Test compounds present at 2uM
[2] = tested on: Plasmodium falciparum; experiment: GSK_TCMDC: Inhibition of Plasmodium falciparum Dd2 in whole red blood cells, using parasite LDH activity as an index of growth. Test compounds present at 2uM
[3] = tested on: HepG2; experiment: GSK_TCMDC: Percent inhibition of human HepG2 cell line. Test compounds present at 10uM.

Question: Which results are given for `O=S(=O)(Nc1cccc(CCN2CCC(N3CCCCC3)CC2)c1)c1ccc(Oc2ccccc2)cc1`?
Answer: Inhibition [1]: 100%; Inhibition [2]: 25%; Inhibition [3]: 28%

Question: `CC(C)(C)N1CCC(N(Cc2ccc(-c3ccc(C(F)(F)F)cc3)cc2)C(=O)Cn2c(CCc3cccc(F)c3F)nc(=O)c3cccnc32)CC1.O=C(O)C(O)C(O)C(=O)O` was tested. Which Inhibition [1] did it give?
Answer: The Inhibition was 100%.

Question: What about the Inhibition [2] of the same compound?
Answer: Its Inhibition is 53%.

Question: What about the Inhibition [3] of the same compound?
Answer: The Inhibition was 94%.

Question: For `CN1CCCc2ccc(NC(=O)c3ccc(-c4cc(C(F)(F)F)nn4C)s3)cc2C1.O=C(O)C(F)(F)F`, which Inhibition [1] is on record?
Answer: The Inhibition was 88%.

Question: And the Inhibition [2]?
Answer: Its Inhibition is 34%.

Question: And the Inhibition [3]?
Answer: Its Inhibition is 16%.

Question: Which results are given for `CCCCCC(C)C(C)c1cc(O)c2c(c1)OC(C)(C)CC2=Cc1ccncc1` (centres undefined)?
Answer: Inhibition [1]: 100%; Inhibition [2]: 78%; Inhibition [3]: 0%

Question: For `O=C(NC(c1ccccc1)c1ccccc1)C(c1cc2ccccc2o1)N1CCN(C(c2ccccc2)c2ccccc2)CC1` (centres undefined), which Inhibition [1] is on record?
Answer: The Inhibition was 95%.

Question: What about the Inhibition [2] of the same compound?
Answer: Its Inhibition is 78%.

Question: What about the Inhibition [3] of the same compound?
Answer: Its Inhibition is 0%.

Question: Which Inhibition [1] does the source give for `Cl.O=C(CCCC(=O)Nc1ccc(C2=NCCN2)cc1)Nc1ccc(C2=NCCN2)cc1` here?
Answer: The Inhibition was 91%.

Question: And the Inhibition [2]?
Answer: Its Inhibition is 81%.

Question: What about the Inhibition [3] of the same compound?
Answer: Its Inhibition is 3%.

Question: For `O=C(CSc1nccn1Cc1ccco1)Nc1cc(C(F)(F)F)ccc1Cl`, which Inhibition [1] is on record?
Answer: The Inhibition was 91%.

Question: What about the Inhibition [2] of the same compound?
Answer: Its Inhibition is 66%.

Question: What about the Inhibition [3] of the same compound?
Answer: Its Inhibition is 9%.

Question: Which Inhibition [1] does the source give for `CCCNCc1ccc(-c2ccc(CN(CCOC)C(=O)COc3ccccc3Cl)cc2)nc1.O=C(O)C(F)(F)F` here?
Answer: Its Inhibition is 96%.

Question: And the Inhibition [2]?
Answer: The Inhibition was 29%.

Question: What about the Inhibition [3] of the same compound?
Answer: Its Inhibition is 0%.

Question: `CCCCCn1c(Sc2ccc(C#N)c([N+](=O)[O-])c2)nnc1-c1ccc(Cl)cc1` was tested. Which Inhibition [1] did it give?
Answer: The Inhibition was 88%.

Question: And the Inhibition [2]?
Answer: The Inhibition was 29%.

Question: What about the Inhibition [3] of the same compound?
Answer: Its Inhibition is 18%.

Question: How did the Inhibition [1] turn out when `CC(C)(C)c1ccc(NC(=O)c2cccc(CN3CCN(Cc4cccc(O)c4)CC3)c2)cc1.O=C(O)C(F)(F)F` was run?
Answer: Its Inhibition is 92%.

Question: And the Inhibition [2]?
Answer: Its Inhibition is 3%.

Question: What about the Inhibition [3] of the same compound?
Answer: Its Inhibition is 28%.

Question: How did the Inhibition [1] turn out when `COc1ccc2nccc([C@@H](O)CN3CCC(NCc4ccc5c(c4)NC(=O)CO5)CC3)c2c1.Cl` was run?
Answer: Its Inhibition is 99%.

Question: And the Inhibition [2]?
Answer: The Inhibition was 6%.

Question: And the Inhibition [3]?
Answer: Its Inhibition is 1%.

Question: `Cc1cccc2nc(-c3ccc(-c4ccc(CN5CCC(C(N)=O)CC5)cc4)s3)[nH]c12.O=C(O)C(F)(F)F` was tested. Which Inhibition [1] did it give?
Answer: The Inhibition was 97%.

Question: And the Inhibition [2]?
Answer: The Inhibition was 51%.

Question: And the Inhibition [3]?
Answer: Its Inhibition is 4%.

Question: With `COc1ccccc1CCNc1nc(C)cc(N[C@@H](CC(C)C)C(=O)NCc2cccs2)n1.O=C(O)C(F)(F)F` as the compound, how does the Inhibition [1] read?
Answer: The Inhibition was 96%.

Question: What about the Inhibition [2] of the same compound?
Answer: The Inhibition was 31%.

Question: What about the Inhibition [3] of the same compound?
Answer: The Inhibition was 20%.

Question: Which results are given for `Fc1ccc2[nH]c(-c3ccc(-c4ccc(CNCCN5CCNCC5)cc4)cc3)nc2c1.O=C(O)C(F)(F)F`?
Answer: Inhibition [1]: 96%; Inhibition [2]: 70%; Inhibition [3]: 94%

Question: For `CCCCCCN1CCCN(Cc2ccc(C(=O)Nc3ccc(CC)cc3)cc2)CC1.O=C(O)C(F)(F)F`, which Inhibition [1] is on record?
Answer: Its Inhibition is 97%.

Question: And the Inhibition [2]?
Answer: Its Inhibition is 50%.

Question: And the Inhibition [3]?
Answer: Its Inhibition is 53%.

Question: What does the source list for `CC(C)C(=O)NC(c1ccc(Cl)cc1)c1ccc2cccnc2c1O` (centres undefined)?
Answer: Inhibition [1]: 91%; Inhibition [2]: 70%; Inhibition [3]: 53%

Question: What does the source list for `CC1CCC(C(C)C)C(OC(=O)CSc2nnc3c(n2)[nH]c2ccccc23)C1` (centres undefined)?
Answer: Inhibition [1]: 88%; Inhibition [2]: 74%; Inhibition [3]: 0%

Question: `Cc1nc(-c2ccc(C#N)cc2)sc1C(=O)NCCCCN1CCC(c2ccc3c(c2OCCO)CCCC3)CC1.Cl` was tested. Which Inhibition [1] did it give?
Answer: The Inhibition was 99%.

Question: What about the Inhibition [2] of the same compound?
Answer: The Inhibition was 10%.

Question: What about the Inhibition [3] of the same compound?
Answer: Its Inhibition is 14%.

Question: What does the source list for `CC=Cc1cc(Cc2c[nH]c(=N)[nH]c2=N)cc(CCC)c1OC`?
Answer: Inhibition [1]: 97%; Inhibition [2]: 1%; Inhibition [3]: 16%

Question: For `CCCNc1nc(NCc2c(C)cccc2C)nc(NC(C)(C)C)n1`, which Inhibition [1] is on record?
Answer: Its Inhibition is 91%.

Question: What about the Inhibition [2] of the same compound?
Answer: The Inhibition was 89%.

Question: And the Inhibition [3]?
Answer: Its Inhibition is 15%.

Question: What does the source list for `COc1cc(Cc2cnc(N)nc2N)cc(OCC(C)(C)C(=O)O)c1OC`?
Answer: Inhibition [1]: 89%; Inhibition [2]: 0%; Inhibition [3]: 0%

Question: `Cc1cc(=O)c(-c2ccc(OCc3ccc(OC(F)(F)F)cc3)cc2)c(C)[nH]1` was tested. Which Inhibition [1] did it give?
Answer: Its Inhibition is 97%.

Question: And the Inhibition [2]?
Answer: The Inhibition was 92%.

Question: What about the Inhibition [3] of the same compound?
Answer: Its Inhibition is 3%.

Question: Which Inhibition [1] does the source give for `CCOC(=O)CCCc1cc(NC2CCN(C)CC2)nc(Nc2ccc(C)cc2)n1` here?
Answer: The Inhibition was 90%.

Question: What about the Inhibition [2] of the same compound?
Answer: The Inhibition was 12%.

Question: And the Inhibition [3]?
Answer: Its Inhibition is 35%.

Question: For `CCCCn1c(-c2ccco2)nc2c(c(=O)c3ccccc3n2C)c1=O`, which Inhibition [1] is on record?
Answer: The Inhibition was 87%.

Question: What about the Inhibition [2] of the same compound?
Answer: Its Inhibition is 64%.

Question: What about the Inhibition [3] of the same compound?
Answer: The Inhibition was 11%.

Question: `COc1cc2nc(N3CCC(CNC(=O)c4ccc(-c5ccc(O)cc5)cc4)CC3)nc(N)c2cc1OC.O=C(O)C(F)(F)F` was tested. Which Inhibition [1] did it give?
Answer: Its Inhibition is 100%.

Question: And the Inhibition [2]?
Answer: Its Inhibition is 78%.

Question: What about the Inhibition [3] of the same compound?
Answer: Its Inhibition is 34%.

Question: `C=CCOC(=O)N1CCC(CNCc2ccc(-c3cccc(-c4nc5ccccc5[nH]4)c3)cc2)C1.O=C(O)C(F)(F)F` (centres undefined) was tested. Which Inhibition [1] did it give?
Answer: Its Inhibition is 100%.

Question: And the Inhibition [2]?
Answer: The Inhibition was 50%.

Question: What about the Inhibition [3] of the same compound?
Answer: The Inhibition was 39%.

Question: For `CC(C)CN1C(=O)c2ccc(C(=O)Nc3nccs3)cc2C1=O`, which Inhibition [1] is on record?
Answer: The Inhibition was 89%.

Question: And the Inhibition [2]?
Answer: The Inhibition was 0%.

Question: What about the Inhibition [3] of the same compound?
Answer: The Inhibition was 3%.

Question: For `Cc1cc(NC(=O)CCN2CCN(c3cccc(Cl)c3Cl)CC2)ccc1N1CCN(C(C)C)CC1.Cl`, which Inhibition [1] is on record?
Answer: Its Inhibition is 99%.

Question: And the Inhibition [2]?
Answer: The Inhibition was 8%.

Question: What about the Inhibition [3] of the same compound?
Answer: Its Inhibition is 82%.
